These results are taken from ChEMBL document CHEMBL1961873, “Compounds: GSK PKIS; Assays: Nanosyn kinase panel” (2012).

Assay [1] concerns the target High affinity nerve growth factor receptor (Homo sapiens) (UniProt P04629). The following applies: at 1 µM.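 Further: each value is the mean percent inhibition of TRKA.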
Assay [2] concerns the target BDNF/NT-3 growth factors receptor (Homo sapiens) (UniProt Q16620). The following applies: at 0.1 µM.
Assay [3] has the same target. The following applies: at 1 µM.
Assay [4] addresses NT-3 growth factor receptor (Homo sapiens) (UniProt Q16288). The settings on record: at 0.1 µM.
For assay [5] the target is unchanged. The following applies: at 1 µM.
Assay [6] concerns the target T1, Tyrosine-protein kinase TXK (Homo sapiens) (UniProt P42681).
T1 sequence (whole entry): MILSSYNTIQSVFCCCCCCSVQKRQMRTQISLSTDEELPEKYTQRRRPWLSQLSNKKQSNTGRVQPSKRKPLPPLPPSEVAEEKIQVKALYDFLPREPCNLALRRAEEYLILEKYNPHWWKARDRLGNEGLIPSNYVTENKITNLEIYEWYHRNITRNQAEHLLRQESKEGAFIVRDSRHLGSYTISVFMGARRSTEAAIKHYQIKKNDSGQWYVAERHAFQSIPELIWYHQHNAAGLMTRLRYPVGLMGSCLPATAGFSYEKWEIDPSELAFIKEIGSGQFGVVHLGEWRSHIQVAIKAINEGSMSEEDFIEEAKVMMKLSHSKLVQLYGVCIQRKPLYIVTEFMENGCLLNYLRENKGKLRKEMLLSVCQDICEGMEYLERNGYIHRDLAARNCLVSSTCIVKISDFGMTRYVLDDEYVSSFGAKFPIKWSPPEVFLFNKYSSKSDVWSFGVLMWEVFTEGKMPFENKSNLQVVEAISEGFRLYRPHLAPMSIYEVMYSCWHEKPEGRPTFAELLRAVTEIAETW
The following applies: at 0.1 µM.

Assay [7] has as its target T1, Tyrosine-protein kinase TXK (Homo sapiens). The settings on record: at 1 µM.
The target in assay [8] is Non-receptor tyrosine-protein kinase TYK2 (Homo sapiens) (UniProt P29597). The settings on record: at 0.1 µM.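 Further: each value is a mean of the inhibition readings.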
For assay [9], the target named is T2, Dual specificity protein kinase TTK (Homo sapiens) (UniProt P33981).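 Further: reported figures are mean TTK inhibition at 1 µM.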
T2 sequence (whole entry): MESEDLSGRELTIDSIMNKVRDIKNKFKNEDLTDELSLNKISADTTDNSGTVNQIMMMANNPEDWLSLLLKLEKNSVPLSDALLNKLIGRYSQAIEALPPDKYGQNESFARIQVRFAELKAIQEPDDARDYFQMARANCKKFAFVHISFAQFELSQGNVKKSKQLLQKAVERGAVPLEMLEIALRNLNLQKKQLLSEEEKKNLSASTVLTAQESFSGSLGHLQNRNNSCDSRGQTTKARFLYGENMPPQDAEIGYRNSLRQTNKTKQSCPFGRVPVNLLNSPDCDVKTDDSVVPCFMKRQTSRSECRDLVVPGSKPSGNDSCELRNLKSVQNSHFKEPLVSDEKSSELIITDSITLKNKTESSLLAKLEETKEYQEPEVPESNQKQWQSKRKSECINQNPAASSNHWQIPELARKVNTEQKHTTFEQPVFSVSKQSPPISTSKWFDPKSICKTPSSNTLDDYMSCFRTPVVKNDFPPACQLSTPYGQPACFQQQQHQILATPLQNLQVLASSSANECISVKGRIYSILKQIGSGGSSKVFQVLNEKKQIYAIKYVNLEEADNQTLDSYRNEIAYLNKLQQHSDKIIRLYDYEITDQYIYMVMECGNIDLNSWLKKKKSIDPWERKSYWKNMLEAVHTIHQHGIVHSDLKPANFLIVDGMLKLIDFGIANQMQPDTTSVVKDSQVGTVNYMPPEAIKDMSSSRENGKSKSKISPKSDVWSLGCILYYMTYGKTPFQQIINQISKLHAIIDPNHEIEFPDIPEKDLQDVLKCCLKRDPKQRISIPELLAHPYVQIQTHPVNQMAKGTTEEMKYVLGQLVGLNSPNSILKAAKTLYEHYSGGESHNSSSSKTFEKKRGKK
The following applies: at 1 µM.

The target in assay [10] is T3, Aurora kinase A (Homo sapiens) (UniProt O14965).
T3 sequence (whole entry): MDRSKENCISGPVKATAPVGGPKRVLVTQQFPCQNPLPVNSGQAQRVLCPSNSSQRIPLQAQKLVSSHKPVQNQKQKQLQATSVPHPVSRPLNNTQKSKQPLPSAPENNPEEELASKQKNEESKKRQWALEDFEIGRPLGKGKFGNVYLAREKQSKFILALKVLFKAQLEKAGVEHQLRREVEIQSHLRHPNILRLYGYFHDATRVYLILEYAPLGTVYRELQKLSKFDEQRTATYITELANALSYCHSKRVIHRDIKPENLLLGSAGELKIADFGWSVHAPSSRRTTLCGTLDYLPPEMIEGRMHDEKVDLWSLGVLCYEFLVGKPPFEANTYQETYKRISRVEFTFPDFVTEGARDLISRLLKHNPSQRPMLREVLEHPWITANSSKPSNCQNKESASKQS
The following applies: at 0.1 µM.

Assay [11] has as its target T3, Aurora kinase A (Homo sapiens). The settings on record: at 1 µM.
Assay [12] has as its target Aurora kinase B (Homo sapiens) (UniProt Q96GD4). The following applies: at 0.1 µM.
Assay [13] shares this target. The settings on record: at 1 µM.
The target in assay [14] is T4, Aurora kinase C (Homo sapiens) (UniProt Q9UQB9).
T4 sequence (whole entry): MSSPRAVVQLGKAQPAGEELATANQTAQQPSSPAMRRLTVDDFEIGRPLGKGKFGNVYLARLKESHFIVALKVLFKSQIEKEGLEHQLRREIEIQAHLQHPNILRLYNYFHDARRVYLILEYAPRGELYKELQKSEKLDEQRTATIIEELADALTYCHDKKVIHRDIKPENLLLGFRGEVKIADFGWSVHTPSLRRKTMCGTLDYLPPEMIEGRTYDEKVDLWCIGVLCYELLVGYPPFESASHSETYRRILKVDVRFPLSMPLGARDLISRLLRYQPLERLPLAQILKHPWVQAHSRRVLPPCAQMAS
The settings on record: at 0.1 µM.

Assay [15] addresses T4, Aurora kinase C (Homo sapiens). The following applies: at 1 µM.
Assay [16] concerns the target Serine/threonine-protein kinase 10 (Homo sapiens) (UniProt O94804). The settings on record: at 0.1 µM.
For assay [17] the target is unchanged. The settings on record: at 1 µM.
Assay [18] has as its target T5, Mitogen-activated protein kinase kinase kinase kinase 2 (Homo sapiens) (UniProt Q12851).
T5 sequence (whole entry): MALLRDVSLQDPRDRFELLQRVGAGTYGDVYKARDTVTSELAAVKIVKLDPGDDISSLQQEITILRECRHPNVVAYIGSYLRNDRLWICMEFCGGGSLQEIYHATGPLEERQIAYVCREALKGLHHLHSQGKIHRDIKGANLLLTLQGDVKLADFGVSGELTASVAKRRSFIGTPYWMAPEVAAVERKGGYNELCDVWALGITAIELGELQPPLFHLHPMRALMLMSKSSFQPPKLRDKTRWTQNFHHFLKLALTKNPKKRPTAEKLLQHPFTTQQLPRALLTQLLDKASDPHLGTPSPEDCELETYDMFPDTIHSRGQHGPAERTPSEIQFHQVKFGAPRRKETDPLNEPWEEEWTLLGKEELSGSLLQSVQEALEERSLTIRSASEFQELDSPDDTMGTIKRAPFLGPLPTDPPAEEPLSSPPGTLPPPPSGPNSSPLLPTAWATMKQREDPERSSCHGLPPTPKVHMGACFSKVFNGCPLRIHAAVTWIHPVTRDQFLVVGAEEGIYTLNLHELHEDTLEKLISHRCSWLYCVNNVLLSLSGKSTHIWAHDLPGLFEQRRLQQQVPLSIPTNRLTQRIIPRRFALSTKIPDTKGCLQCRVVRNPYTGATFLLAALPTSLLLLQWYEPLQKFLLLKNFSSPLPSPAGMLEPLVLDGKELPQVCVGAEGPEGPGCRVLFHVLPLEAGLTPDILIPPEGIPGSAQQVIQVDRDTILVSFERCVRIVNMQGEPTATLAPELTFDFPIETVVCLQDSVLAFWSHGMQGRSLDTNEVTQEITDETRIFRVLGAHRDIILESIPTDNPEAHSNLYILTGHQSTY
The following applies: at 0.1 µM.

In assay [19] the target is T5, Mitogen-activated protein kinase kinase kinase kinase 2 (Homo sapiens). The following applies: at 1 µM.
Assay [20] concerns the target Mitogen-activated protein kinase kinase kinase kinase 4 (Homo sapiens) (UniProt O95819). The following applies: at 0.1 µM.

Structures are written as SMILES. Several values for one entry are separate records, joined by “and”; a condition that tells them apart may be missing. Equal entries are not always repeated.

Sequence of Aurora kinase B (Homo sapiens) (Q96GD4 whole entry): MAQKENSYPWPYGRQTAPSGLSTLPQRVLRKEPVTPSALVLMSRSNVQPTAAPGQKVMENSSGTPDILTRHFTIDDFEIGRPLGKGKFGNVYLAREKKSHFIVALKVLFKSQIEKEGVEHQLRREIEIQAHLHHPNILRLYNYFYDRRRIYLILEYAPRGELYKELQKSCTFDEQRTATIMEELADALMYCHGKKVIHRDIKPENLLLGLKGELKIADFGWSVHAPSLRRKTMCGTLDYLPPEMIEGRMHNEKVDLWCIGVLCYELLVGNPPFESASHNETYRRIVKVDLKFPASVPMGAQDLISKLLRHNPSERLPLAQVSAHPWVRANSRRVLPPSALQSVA
Sequence of Mitogen-activated protein kinase kinase kinase kinase 4 (Homo sapiens) (O95819 2-1239 limits assumed): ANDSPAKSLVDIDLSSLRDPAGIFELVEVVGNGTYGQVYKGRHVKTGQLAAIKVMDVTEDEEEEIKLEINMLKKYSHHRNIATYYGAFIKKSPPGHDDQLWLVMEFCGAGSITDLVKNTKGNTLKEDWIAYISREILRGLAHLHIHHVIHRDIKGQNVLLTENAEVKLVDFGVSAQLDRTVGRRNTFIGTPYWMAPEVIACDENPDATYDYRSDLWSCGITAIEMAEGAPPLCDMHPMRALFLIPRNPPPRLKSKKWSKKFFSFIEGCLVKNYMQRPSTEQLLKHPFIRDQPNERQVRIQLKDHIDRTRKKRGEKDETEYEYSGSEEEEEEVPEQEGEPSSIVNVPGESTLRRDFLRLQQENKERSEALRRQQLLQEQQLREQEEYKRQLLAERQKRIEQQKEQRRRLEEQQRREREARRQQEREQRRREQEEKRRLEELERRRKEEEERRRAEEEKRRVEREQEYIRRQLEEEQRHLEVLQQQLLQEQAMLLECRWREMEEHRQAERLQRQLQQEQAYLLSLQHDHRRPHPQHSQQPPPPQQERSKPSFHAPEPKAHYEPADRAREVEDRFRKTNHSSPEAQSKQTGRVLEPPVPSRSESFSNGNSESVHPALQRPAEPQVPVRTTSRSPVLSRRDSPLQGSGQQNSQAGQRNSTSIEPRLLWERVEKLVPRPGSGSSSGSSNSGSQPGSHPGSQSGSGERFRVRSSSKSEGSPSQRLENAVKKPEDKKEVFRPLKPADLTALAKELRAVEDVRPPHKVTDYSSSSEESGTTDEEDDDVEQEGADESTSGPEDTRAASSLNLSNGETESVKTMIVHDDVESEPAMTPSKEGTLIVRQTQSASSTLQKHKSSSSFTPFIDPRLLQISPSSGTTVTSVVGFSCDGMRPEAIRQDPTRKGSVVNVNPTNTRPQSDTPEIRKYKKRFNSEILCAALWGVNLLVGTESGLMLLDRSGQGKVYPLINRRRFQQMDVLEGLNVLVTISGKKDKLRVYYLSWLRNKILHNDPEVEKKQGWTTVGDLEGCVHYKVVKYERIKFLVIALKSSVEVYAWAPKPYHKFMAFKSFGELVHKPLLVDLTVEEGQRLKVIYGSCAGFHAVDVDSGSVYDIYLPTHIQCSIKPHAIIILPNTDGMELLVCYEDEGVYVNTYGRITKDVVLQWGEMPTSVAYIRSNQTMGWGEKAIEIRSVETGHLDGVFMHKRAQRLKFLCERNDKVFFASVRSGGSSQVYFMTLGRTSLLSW
Sequence of Serine/threonine-protein kinase 10 (Homo sapiens) (O94804 whole entry, looked up): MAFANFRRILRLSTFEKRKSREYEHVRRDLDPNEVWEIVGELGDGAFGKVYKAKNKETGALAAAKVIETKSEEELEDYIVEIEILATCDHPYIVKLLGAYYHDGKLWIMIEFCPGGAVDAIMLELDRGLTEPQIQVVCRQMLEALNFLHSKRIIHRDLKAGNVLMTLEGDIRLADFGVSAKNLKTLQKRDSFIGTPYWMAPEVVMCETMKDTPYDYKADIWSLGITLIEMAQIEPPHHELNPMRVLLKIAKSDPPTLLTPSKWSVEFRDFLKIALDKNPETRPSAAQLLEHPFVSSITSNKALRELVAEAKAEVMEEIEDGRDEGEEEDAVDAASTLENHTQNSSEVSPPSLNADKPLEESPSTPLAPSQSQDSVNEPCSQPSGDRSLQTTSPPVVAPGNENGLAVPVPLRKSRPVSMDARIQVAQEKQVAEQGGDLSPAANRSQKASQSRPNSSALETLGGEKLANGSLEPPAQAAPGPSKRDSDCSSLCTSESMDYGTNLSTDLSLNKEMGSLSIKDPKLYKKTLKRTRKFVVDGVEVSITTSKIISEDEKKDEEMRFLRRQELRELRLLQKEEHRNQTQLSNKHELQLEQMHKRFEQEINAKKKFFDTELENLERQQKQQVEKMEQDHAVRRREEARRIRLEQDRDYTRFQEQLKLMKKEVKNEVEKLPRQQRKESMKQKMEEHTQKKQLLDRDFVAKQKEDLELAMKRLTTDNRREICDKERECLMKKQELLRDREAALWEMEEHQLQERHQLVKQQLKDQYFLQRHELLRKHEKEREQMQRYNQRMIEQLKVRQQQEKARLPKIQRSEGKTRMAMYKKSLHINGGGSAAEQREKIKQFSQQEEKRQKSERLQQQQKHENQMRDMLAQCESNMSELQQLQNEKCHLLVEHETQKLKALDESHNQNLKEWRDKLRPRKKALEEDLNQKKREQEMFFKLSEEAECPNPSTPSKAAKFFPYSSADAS
Sequence of NT-3 growth factor receptor (Homo sapiens) (Q16288 32-839 limits assumed): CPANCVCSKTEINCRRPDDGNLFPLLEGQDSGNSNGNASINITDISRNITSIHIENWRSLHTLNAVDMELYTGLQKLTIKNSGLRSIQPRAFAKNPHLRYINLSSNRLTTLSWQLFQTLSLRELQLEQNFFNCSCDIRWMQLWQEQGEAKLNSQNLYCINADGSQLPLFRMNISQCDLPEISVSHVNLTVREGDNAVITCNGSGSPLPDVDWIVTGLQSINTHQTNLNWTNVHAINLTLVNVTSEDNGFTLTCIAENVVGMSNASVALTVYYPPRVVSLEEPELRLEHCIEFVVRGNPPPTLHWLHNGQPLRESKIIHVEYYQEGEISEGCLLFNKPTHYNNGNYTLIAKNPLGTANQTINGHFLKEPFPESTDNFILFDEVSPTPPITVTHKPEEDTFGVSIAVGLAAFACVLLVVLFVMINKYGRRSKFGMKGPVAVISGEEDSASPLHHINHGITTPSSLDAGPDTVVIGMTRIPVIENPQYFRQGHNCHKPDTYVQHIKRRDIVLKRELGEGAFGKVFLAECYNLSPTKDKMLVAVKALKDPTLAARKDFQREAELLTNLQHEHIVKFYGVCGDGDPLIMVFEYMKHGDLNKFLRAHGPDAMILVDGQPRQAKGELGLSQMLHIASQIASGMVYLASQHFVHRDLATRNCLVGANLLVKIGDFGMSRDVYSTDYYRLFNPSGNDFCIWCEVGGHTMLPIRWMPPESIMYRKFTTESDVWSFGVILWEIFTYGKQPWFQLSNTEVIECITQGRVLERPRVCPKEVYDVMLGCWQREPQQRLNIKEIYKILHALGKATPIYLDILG
Sequence of High affinity nerve growth factor receptor (Homo sapiens) (P04629 33-796 limits assumed): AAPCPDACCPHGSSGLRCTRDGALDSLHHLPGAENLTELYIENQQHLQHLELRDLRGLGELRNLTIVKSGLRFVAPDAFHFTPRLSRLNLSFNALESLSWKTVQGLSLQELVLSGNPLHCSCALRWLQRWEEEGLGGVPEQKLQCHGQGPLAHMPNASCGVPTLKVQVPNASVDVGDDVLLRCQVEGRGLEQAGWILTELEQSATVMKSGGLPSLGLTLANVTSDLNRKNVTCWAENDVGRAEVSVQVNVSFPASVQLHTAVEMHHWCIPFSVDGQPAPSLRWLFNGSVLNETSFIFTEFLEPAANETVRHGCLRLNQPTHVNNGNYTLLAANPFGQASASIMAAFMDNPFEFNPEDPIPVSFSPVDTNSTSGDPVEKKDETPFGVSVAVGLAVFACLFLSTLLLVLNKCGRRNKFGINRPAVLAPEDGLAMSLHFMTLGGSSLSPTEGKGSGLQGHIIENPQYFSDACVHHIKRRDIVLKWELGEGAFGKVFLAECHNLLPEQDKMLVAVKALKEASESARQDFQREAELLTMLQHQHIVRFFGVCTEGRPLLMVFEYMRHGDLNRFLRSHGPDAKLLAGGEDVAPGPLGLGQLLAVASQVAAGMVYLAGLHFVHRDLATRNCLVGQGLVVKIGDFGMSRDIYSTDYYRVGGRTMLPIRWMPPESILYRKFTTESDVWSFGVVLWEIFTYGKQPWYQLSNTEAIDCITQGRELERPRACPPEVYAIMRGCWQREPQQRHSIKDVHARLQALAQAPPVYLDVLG
Sequence of BDNF/NT-3 growth factors receptor (Homo sapiens) (Q16620 32-822 limits assumed): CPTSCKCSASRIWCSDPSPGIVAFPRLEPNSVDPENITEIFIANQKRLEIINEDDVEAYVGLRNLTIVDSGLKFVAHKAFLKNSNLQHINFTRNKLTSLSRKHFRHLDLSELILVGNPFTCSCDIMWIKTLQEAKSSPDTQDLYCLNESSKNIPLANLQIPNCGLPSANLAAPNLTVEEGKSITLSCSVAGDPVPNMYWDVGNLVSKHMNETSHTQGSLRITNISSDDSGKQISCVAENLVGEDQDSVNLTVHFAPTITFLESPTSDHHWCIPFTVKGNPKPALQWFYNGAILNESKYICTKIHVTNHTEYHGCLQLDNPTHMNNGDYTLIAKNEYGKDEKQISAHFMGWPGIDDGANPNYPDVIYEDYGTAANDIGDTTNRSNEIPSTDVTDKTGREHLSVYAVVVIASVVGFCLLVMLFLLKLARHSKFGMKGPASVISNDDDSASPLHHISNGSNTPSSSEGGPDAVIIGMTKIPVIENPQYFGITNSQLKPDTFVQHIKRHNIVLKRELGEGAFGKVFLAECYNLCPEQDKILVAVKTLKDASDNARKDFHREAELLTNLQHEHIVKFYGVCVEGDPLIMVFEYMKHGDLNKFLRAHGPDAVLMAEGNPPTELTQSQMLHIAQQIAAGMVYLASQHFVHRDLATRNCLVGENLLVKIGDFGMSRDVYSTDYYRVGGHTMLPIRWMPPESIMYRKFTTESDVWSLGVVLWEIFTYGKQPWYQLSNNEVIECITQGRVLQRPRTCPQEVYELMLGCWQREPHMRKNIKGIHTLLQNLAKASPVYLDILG

A word on the inhibition: it is the relative decrease from the control value, in per cent. As to `Nc1nonc1-c1nc2cnccc2n1C1CC1`, the inhibition in [1] is 0.83% and 3.35%; in assay [2] it was 1.21% and 3.09%; in [3], 3.17% and -0.36%; in assay [4], 2.17% and 1.89%; in assay [5] it was 3.84% and 1.11%; in assay [6], 4.13% and -0.96%. Further, the inhibition in assay [7] is 5.76% and -3.04%; in assay [8], -4.88% and 0.09%; in [9], 5.15% and -6.34%; in assay [10] it was 3.77% and -2.63%; in assay [11] it was 10.7% and -0.07%; in assay [12] it was 5.82% and -0.78%. The inhibition in [13] is 11.3% and 1.86%; in [14], 4.22% and -3.73%; in assay [15], 11.6% and -0.49%; in assay [16], 7.02% and 3.14%; in assay [17], 15.1% and 14.1%; in assay [18] it was 3.53% and 3.38%. Also, the inhibition was 14.3% and 12.8% in [19]; 11.1% and 7.77% in assay [20].
In the case of `COc1cc(N2CCN(C(C)C)CC2)ccc1Nc1nc(Nc2cccc(F)c2C(=O)O)c2cc[nH]c2n1`, the inhibition in assay [1] is 0.85%; in assay [2] it was 3.78%; in assay [3], 6.6%; in assay [4], 2.64%; in assay [5] it was 4.58%; in assay [6], 1.98%. Also, the inhibition in assay [7] is 3.5%; in [8], -3.16%; in [9], 77.3%; in assay [10] it was 3.47%; in [11] it was 6.46%; in [12], 4.82%. Moreover, the inhibition in [13] is 5.02%; in [14] it was 0.7%; in [15], -0.44%; in assay [16], 5.69%; in assay [17], 9.11%; in [18], 0.91%. The inhibition in assay [19] is 3.18%; in [20], 7.43%.
For the molecule `N#Cc1cccc(Nc2ncc(-c3ccccc3)o2)c1`, the inhibition in assay [1] was 12.6%; in assay [2] it was 3.16%; in assay [3] it was 26.5%; in assay [4], 4.53%; in assay [5], 25.1%; in assay [6], 1.62%. Further, the inhibition in assay [7] was 3.17%; in assay [8], -5.06%; in assay [9] it was 8.8%; in assay [10], 1.03%; in assay [11] it was 11.6%; in assay [12], 4.81%. Further, the inhibition in [13] was found to be 1.97%; in [14], 1.44%; in assay [15], 5.62%; in [16], 2.27%; in assay [17], 3.84%; in assay [18] it was 0.79%. Further, the inhibition in assay [19] was 2.94%; in [20] it was 4.93%.
With `O=C(O[C@H]1CN[C@H](C#Cc2cc3ncnc(Nc4ccc5c(ccn5Cc5cc(F)ccc5F)c4)c3s2)C1)N1CCOCC1`, the inhibition worked out at 0.61% in assay [1]; 1.99% in [2]; 3.22% in assay [3]; 2.18% in assay [4]; 2.92% in assay [5]; 3.8% in assay [6]. The inhibition in assay [7] was 5.25%; in assay [8], -1.85%; in [9], 9.66%; in assay [10], 4.5%; in assay [11], 9.24%; in assay [12], 5.02%. The inhibition in assay [13] is 8.88%; in assay [14], 1.44%; in [15], 9.49%; in assay [16], 8.09%; in [17], 7.76%; in assay [18], 1.18%. The inhibition in [19] was 2.82%; in assay [20], 5.04%.
Regarding `COC(=O)Nc1nc2ccc(Oc3ccc(NC(=O)Nc4cc(C(F)(F)F)ccc4F)cc3)cc2s1`, the inhibition turned out to be 81.5% in assay [1]; 24.9% in assay [2]; 61% in assay [3]; 25.7% in assay [4]; 88.5% in assay [5]; 1.96% in assay [6]. The inhibition is 2.35% in [7]; -0.09% in assay [8]; 9.84% in assay [9]; 1.12% in [10]; 7.02% in [11]; 5.4% in assay [12]. Besides, the inhibition came out at 30.8% in assay [13]; 9.05% in assay [14]; 50.4% in assay [15]; 24.5% in assay [16]; 55.4% in assay [17]; 10.7% in [18]. In addition, the results for the inhibition in [19] and in assay [20] were 28.6% and 2.18%, respectively.
